Measured values: PubChem BioAssay (NCI)
Where “and” joins values, the source holds several entries; their conditions need not be identical. Equal values may be shown once. Compounds without any hit were thinned out: in the full panel of roughly 83,000, 20% have a hit.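 Note: values are percent growth. 100 is the growth of untreated cells, values between 100 and 0 indicate rising inhibition; between -100 and 0 indicates cell death.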 Calls of active or inactive are those of the source. Rule for the calls: active = growth percent below 10; inactive = the rest.

What follows are molecules tested on MDA-MB-468 breast (assay: NCI-60 one-dose screen, 48 h (100 = growth as untreated, 0 = no growth, -100 = all killed)). Conditions: 10 µM unless noted.
ClC(Cl)c1nc(-c2ccccc2)nc2cc(-c3ccccc3)nn12 was tested, and the growth was 33.8% (inactive).
For COCCOc1cc2ncnc(N3CCN(c4cc(S(C)(=O)=O)c(C)cc4Cl)CC3)c2cc1OCCOC, the growth was 90.2% (inactive).
With COc1cc(NCCCCCNC(C)C)c2ncccc2c1 the growth was 87.6% (inactive) and 39.1% (inactive).
N=c1c(S(=O)(=O)c2ccccc2)cc2c(=O)n3ccccc3nc2n1C1CCCC1 was tested, and the growth was 88.1% (inactive).
With N#CC(I)CS(=O)(=O)c1ccccc1 (stereo not drawn) the growth was 25% (inactive).
In the case of Cc1ccc(NS(=O)(=O)c2cc(C)ccc2C)cc1, the growth is reported as 0.244% (active).
With Nc1ncc(-c2ccc3ncnc(N4CCc5cc(F)c(Cl)cc54)c3c2)cn1 the growth was 15.8% (inactive) and -64% (active).
In the case of O=C(NCCCNC(=O)OCc1ccc2c(Br)cc(Br)c(O)c2n1)OCc1ccc2c(Br)cc(Br)c(O)c2n1, the growth is reported as -72% (active).
Cc1c2c(nn1C(=O)c1nn(-c3ccc(Cl)cc3)cc1O)-c1ccccc1CC2 was tested, and the growth was 13.9% (inactive).
For O=C1Nc2c(ccc(Cl)c2Cl)/C1=C/c1ccc([N+](=O)[O-])cc1, the growth was 103% (inactive).
In the case of CC(=O)Oc1cc(C(C)C)c(OCCN(C)C)cc1C, the growth is reported as 110% (inactive) and 104% (inactive).
In the case of COc1cccc(-c2nn(-c3ccccc3)cc2-c2ccnc(NCCCNC(=O)c3ccc(F)cc3)c2)c1, the growth is reported as 13.7% (inactive).
C[C@]12CC[C@@H]3c4ccc(O)cc4CC[C@H]3[C@@H]1CC[C@@H]2NS(=O)(=O)c1ccc(C(F)(F)F)cc1 was tested, and the growth was 53% (inactive).
